TDP1 cell CPT = growth inhibition of DT40 Tdp1-/-;hTDP1 cells with camptothecin (screen for TDP1 inhibitors); chicken DT40 Tdp1-/-;hTDP1 cells + 20 nM CPT, ATP luminescence, 48 h; Potency, µM (series often up to 46.2 µM), for inactives: at the top dose activity change, negative = growth inhibition, actives largely listed as inhibitors; 420,000 compounds, 12% hits; AID 686979; also: potency is read from the fitted curve at half-maximal effect; % is scaled to controls: 0 for no effect and ±100 for the full control effect; nearly all actives have a fitted effect of over 55% in size
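Chicken DT40 Tdp1-/- cells complemented with human TDP1, 400 cells/well, exposed to compounds plus 20 nM camptothecin for at least 48 h at 37 C; viability read as ATP content by CellTiter-Glo luminescence.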
IL1B secr inh = blocks inflammasome-driven IL-1 beta release; THP-1 LPS/ATP IL-1B secretion, AlphaLISA, 16 h; stronger effect = lower value; activity change, % at 57.5 µM; 360,000 compounds, 4.7% hits; in the data active = activity change below about -50%; inconclusive = mostly about -30% to -49%; also: % is scaled to controls: 0 for no effect and ±100 for the full control effect
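Secreted IL-1B measured by AlphaLISA bead assay after 16 h compound exposure of THP-1 cells; compounds (final up to 57.5 uM) added 1 h before LPS (250 ng/mL) and ATP (1.25 mM) stimulation; lower signal means less secretion.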
TGFb SMAD3 inh = inhibitors of TGF-b signaling; HepG2 CAGA-GFP TGF-b/SMAD3 reporter, GFP fluorescence, 18 h; TGF-beta stimulated, 500 pg/mL final; Potency, µM (top dose mostly 46.1 µM), for inactives: at the highest dose activity, negative = inhibition, most hits filed as inhibitors; 410,000 compounds, 1.2% hits; AID 588855; also: potency is read from the fitted curve at half-maximal effect; % is scaled to controls: 0 for no effect and ±100 for the full control effect; nearly all actives have a fitted effect of over 65% in size
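Read-out: total well GFP (ex488/em500-530) summed from mean per-cell fluorescence. Cells: HEPG2 CAGA-GFP, 1% FBS DMEM, 18 h at 37 degrees C with 500 pg/mL final TGF-beta. Unstimulated wells served as the full-inhibition control; stimulated DMSO wells = 0%.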
TDP1 block = TDP1 (human) enzyme inhibition. Q9NUW8. recombinant TDP1, AlphaScreen DNA substrate cleavage. Potency, µM (doses to about 130 µM), inactives show at the top dose activity change, negative = inhibition, usual class: inhibitors. 350,000 compounds, 0.28% hits; also: potency is read from the fitted curve at half-maximal effect; % is scaled to controls: 0 for no effect and ±100 for the full control effect; nearly all actives have a fitted effect of over 40% in size
Target sequence (Q9NUW8 whole entry, looked up): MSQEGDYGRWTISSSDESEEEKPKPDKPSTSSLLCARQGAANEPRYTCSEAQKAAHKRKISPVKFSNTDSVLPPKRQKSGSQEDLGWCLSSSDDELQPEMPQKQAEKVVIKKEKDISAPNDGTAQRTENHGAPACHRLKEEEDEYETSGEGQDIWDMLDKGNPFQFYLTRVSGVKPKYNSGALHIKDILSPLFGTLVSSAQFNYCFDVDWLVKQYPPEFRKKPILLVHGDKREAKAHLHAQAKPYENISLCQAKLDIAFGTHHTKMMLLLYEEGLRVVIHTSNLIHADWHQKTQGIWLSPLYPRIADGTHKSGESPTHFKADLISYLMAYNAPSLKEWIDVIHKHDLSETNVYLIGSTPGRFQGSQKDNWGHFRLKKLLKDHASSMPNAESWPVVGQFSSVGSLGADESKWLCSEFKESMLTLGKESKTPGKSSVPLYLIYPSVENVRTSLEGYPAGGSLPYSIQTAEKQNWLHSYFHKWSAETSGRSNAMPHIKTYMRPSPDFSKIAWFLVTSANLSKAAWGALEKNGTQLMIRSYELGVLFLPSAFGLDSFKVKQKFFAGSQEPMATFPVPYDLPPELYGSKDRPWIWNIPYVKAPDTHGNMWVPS
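E. coli-derived human Tdp1, 1 nM final. Cpd preinc 15 min RT; substrate 15 nM final, 5 min RT; AS bead mix 10 ug/ml final, 10 min RT. Signal loss = tyrosine-FITC cleavage. No-enzyme wells = max signal.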
DT40 TDP1 no CPT = qHTS for Inhibitors of human tyrosyl-DNA phosphodiesterase 1 (TDP1): qHTS in cells in absence of CPT; AID 686978, 2013; Potency, µM (titrated, usually from 46.2 µM), inactives show at the highest dose activity change, negative = growth inhibition, usual class: inhibitors; 420,000 compounds, 15% hits; DT40 Tdp1-/- hTDP1 cells, no CPT, ATP luminescence, 48 h; also: potency is read from the fitted curve at half-maximal effect; % is scaled to controls: 0 for no effect and ±100 for the full control effect; nearly all actives have a fitted effect of over 55% in size
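Growth of hTDP1-complemented DT40 Tdp1-knockout cells is measured by ATP luminescence after at least 48 hr compound exposure at 37 °C, with DMSO substituting for the 20 nM CPT used in the parallel screen.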
HepG2 tox = HepG2 cytotoxicity, counter-screen for TGF-b inhibitors; HepG2 CAGA-GFP viability, ATP luminescence, 18 h; Potency, µM (doses to about 46.1 µM), inactives show at the highest dose activity change, negative = cytotoxicity, actives largely listed as cytotoxic; 410,000 compounds, 0.76% hits; also: potency is read from the fitted curve at half-maximal effect
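HepG2 CAGA-GFP cells (1000/well, DMEM with 1% FBS) received compound, then TGF-beta at 500 pg/mL final, and were incubated 18 hours at 37 degrees C. Viability was read by CellTiter-Glo luminescence. Media-only wells were set as complete cell-killing and DMSO as no toxicity.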
Active calls of the source: *; ? = inconclusive; / = no result given; [ ] = dose if it differs, or a comment. The list is not random: actives were taken first. Their share in the collection is about 19%. Unless noted, calls follow the shape of the dose curve; as a rule, active = well fitted curve in the direction sought with a large enough effect; inconclusive = small, poorly fitted or top-dose-only effect, or another doubt; inactive = no such curve, though single readings can be large; an effect the other way counts as inactive or inconclusive.

SMILES	TDP1 cell CPT	IL1B secr inh	TGFb SMAD3 inh	TDP1 block	DT40 TDP1 no CPT	HepG2 tox
COc1ccc(C)c2sc(N(CCN(C)C)C(=O)c3cccc(N4C(=O)CCC4=O)c3)nc12	1%	-6	18%	/	-20%	-4%
Cc1cc(Br)cn2c(Cc3ccsc3)c(C(C)(C)C)nc12	?	12	-9%	/	26µM*	-30%
O=C(OCn1ncc(Cl)c(Cl)c1=O)c1ccccc1Cl	2.3µM*	-97*	-15%	1%	4.6µM*	-93%
Cc1ccccc1NC(=O)c1ccc(F)c(S(=O)(=O)N2CCCCC2)c1	-20%	-2	-17%	3%	4%	-1%
O=C(Cn1cc(CNCc2ccccc2)nn1)Nc1cc(C(F)(F)F)ccc1Cl	/	/	/	-1%	/	/
O=C(COc1ccccc1F)Nc1ccccc1C(=O)OCc1cc(=O)n2nc(C3CC3)sc2n1	-6%	/	5%	4%	-16%	-1%
Cc1cccc(CSc2cn(CC(=O)N3CCCCC3)c3ccccc23)c1	?	/	-2%	0%	21µM*	-7%
COc1ccc2nc(Nc3ccc4c(c3)OCO4)sc2c1	-15%	?	0%	2%	-16%	-23%
CCC(=O)c1ccc(N2CCN(C(=O)c3ccccc3Br)CC2)c(F)c1	?	-55*	28%	0%	10µM*	-20%
CCn1c(=O)cc(SCC(=O)N2CCN(c3ccccc3OC)CC2)c2ccccc21	18µM*	-16	14%	9%	?	-24%
Nc1nonc1-c1nc2ccccc2n1Cc1c(Cl)cccc1Cl	-12%	/	3%	-1%[12.3 µM]	-32%	-18%
CCCN1C(=O)/C(=N\OCC(=O)Nc2ccc(C(C)C)cc2)c2ccccc21	-15%	?	-22%	4%	?	-3%
Cc1ccc(CNc2nc(C)c(-c3ccn(CCN4CCOCC4)n3)s2)o1	25%[9.04 µM]	/	/	/	1%	/
CC(C)(C)c1ccc(C(=O)N/C(=C\c2cccc([N+](=O)[O-])c2)C(=O)Nc2cccc(C(=O)O)c2)cc1	-17%	2	20%	/	-6%	-2%
O=C(NCCc1ccncc1)Nc1cccc(Cl)c1	0%	-8	0%	-1%	0%	8%
O=C(N/N=C/C(Br)=C/c1ccccc1)C(O)c1ccccc1 (stereo not given)	5.8µM*	-20	-23%	10%	8.2µM*	-26%
Cc1c(C2=CCN(S(=O)(=O)c3ccc(Cl)cc3)CC2)c2ccccc2n1CC(=O)N1CCCC1	?	/	-5%	6%	?	-3%
COc1ccc2nc(C)cc(NCCN3CCOCC3)c2c1	-3%	?	3%	5%[0.0935 µM]	-20%	-2%
Cc1ccc(NC(=O)Nc2cn(CC(C)C)c(=O)c3ccccc23)cc1N(C)C	21µM*	/	3%	6%	23µM*	-10%
COc1ccccc1OCc1ccc(C(=O)N2CCN(C(=O)c3ccco3)CC2)cc1	-5%	1	-12%	2%	-26%	-3%
Cc1ccc(C)c(N2CCN(c3nc4ccccc4c4nc(-c5cccnc5)nn34)CC2)c1	-16%	/	4%	4%	-27%	5%
CCN(CC)S(=O)(=O)c1cc(NS(=O)(=O)c2ccccc2)ccc1C	16µM*	16	-10%	-1%	-28%	-11%
CCOC(=O)c1c(S(=O)(=O)N2CCCC(C(=O)N3CCN(c4cc(C)ccc4C)CC3)C2)c(C)n(C)c1C (stereo not given)	8.2µM*	/	?	-2%	9.2µM*	-9%
Cc1ccc2oc(C(=O)NCC(c3ccc(Cl)cc3)N3CCOCC3)c(C)c2c1 (stereo not given)	8.2µM*	/	-10%	4%	10µM*	-1%

Bioassay records: PubChem, National Center for Advancing Translational Sciences (NCATS)
